Data: PubChem BioAssay

Tests used:
[1] = test system: Botulinum neurotoxin type F light chain protease (Clostridium botulinum); test: Botulinum neurotoxin type F light chain protease inhibition, multiplex microsphere flow cytometry, validation set (AID 588459); details: multiplex microsphere protease substrate cleavage assay, at 10 µM, stronger effect = higher value
[2] = molecular target: Botulinum neurotoxin type A (Clostridium botulinum) (UniProt P0DPI0); test: BoNT/A light chain protease inhibitors, biochemical, multiplex microsphere flow cytometry, validation set (AID 588460); details: at 10 µM, stronger effect = higher value
Chain of Botulinum neurotoxin type A (Clostridium botulinum) (P0DPI0 whole entry, looked up): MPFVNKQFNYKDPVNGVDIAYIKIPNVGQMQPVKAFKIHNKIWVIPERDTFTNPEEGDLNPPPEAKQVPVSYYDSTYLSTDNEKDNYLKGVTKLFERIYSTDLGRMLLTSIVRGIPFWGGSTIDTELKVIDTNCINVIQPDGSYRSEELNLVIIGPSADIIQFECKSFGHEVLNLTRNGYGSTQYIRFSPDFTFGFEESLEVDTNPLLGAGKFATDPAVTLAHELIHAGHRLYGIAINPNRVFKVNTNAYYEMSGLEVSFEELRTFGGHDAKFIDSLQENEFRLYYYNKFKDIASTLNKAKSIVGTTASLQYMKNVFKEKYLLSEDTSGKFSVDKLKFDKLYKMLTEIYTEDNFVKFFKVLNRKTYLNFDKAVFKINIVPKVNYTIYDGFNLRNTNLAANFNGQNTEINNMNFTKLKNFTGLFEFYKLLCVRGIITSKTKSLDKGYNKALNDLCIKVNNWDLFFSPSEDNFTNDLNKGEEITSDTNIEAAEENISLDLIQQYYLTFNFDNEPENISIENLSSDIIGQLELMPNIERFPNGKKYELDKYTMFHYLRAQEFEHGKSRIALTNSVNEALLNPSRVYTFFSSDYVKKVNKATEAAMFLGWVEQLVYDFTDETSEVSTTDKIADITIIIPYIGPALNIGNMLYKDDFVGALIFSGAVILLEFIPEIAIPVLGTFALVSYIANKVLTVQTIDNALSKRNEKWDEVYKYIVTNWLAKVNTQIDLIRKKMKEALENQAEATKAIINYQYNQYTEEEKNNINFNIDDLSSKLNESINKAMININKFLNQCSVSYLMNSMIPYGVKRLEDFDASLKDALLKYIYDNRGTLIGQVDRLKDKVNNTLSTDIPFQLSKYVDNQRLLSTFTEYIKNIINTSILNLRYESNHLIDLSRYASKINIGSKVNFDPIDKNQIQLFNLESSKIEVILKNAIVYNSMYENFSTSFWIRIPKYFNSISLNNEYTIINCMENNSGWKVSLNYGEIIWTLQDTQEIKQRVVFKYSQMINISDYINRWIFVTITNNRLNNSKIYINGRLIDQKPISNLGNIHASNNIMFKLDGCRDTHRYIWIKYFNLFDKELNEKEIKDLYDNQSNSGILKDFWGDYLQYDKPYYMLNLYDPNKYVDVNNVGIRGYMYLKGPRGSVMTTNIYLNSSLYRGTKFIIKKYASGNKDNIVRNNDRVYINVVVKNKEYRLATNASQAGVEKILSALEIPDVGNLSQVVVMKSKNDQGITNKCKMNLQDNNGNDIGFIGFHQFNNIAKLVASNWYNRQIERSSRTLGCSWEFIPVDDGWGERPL

[3] = molecular target: Lethal factor (Bacillus anthracis) (UniProt P15917); test: Lethal factor protease inhibitors, Bacillus anthracis, multiplex microsphere cleavage assay, validation set (AID 588461); details: flow cytometry, at 10 µM, stronger effect = higher value
Chain of Lethal factor (Bacillus anthracis) (P15917 whole entry, looked up): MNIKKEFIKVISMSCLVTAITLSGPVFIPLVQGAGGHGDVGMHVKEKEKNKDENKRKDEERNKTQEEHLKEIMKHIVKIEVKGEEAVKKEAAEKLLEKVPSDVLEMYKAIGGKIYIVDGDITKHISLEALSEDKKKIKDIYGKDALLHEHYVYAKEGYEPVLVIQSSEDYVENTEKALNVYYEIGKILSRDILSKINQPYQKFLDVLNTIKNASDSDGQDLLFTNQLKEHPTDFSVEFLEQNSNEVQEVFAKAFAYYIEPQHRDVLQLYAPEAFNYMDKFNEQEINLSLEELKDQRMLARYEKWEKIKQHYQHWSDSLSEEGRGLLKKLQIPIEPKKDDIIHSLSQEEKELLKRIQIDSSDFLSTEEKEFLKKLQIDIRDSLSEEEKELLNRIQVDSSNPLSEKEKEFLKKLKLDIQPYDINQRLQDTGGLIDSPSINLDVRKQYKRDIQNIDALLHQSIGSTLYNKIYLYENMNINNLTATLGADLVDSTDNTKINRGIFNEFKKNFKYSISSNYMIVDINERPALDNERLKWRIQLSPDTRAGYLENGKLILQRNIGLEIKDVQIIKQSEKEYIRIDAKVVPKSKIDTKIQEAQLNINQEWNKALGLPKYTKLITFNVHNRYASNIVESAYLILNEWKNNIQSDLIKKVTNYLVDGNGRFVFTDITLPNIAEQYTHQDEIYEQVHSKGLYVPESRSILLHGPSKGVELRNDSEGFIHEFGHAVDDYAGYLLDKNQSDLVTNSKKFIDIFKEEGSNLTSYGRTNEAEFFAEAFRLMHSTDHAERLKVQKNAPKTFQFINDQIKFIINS

Measured: inhibition

CC(NCCc1ccc(O)cc1)C(O)c1ccc(O)cc1 (stereo not drawn)
inactive: [1] 1.6% | [2] -0.5% | [3] -3.1%

CCN(CC)C(=O)N1CCN(C)CC1
inactive: [1] -3.4% | [2] -0.7% | [3] 4.2%

N/C(=N\OC(=O)c1cccc(Br)c1)c1ccncc1
inactive: [1] 0.8% | [2] 0.4% | [3] -3.1%

Nc1ccc(-c2nc3ncccc3o2)c(Cl)c1
inactive: [1] -2.1% | [2] -1.8% | [3] -10.9%

COc1ccccc1C(=O)Nc1cc2cc(Br)ccc2oc1=O
inactive: [1] 3.8% | [2] 1.1% | [3] 0.4%

COc1ccc(/C=C/C(=O)NC(=S)NN2CCCCC2c2cccnc2)cc1 (stereo not drawn)
inactive: [1] 3.7% | [2] 1.8% | [3] -3.5%

CC(=O)[C@@]1(O)CC[C@H]2[C@@H]3C[C@H](C)C4=CC(=O)C=C[C@]4(C)[C@@]3(F)[C@@H](O)C[C@@]21C
inactive: [1] -1.5% | [2] -1.1% | [3] 5.2%

Cc1ccc(C2=NOC(=O)/C2=C\C=C\c2ccccc2)cc1
inactive: [1] 2.1% | [2] 1% | [3] 0.5%

COCCn1c(/C=C/c2ccccc2)nc2ccccc21
inactive: [1] -1.2% | [2] 0% | [3] -3.4%

CC1(C#CC[N+]2(C)CCCCC2)CCC2C(O1)c1ccccc1OC2(C)C (stereo not drawn)
inactive: [1] 2.6% | [2] -0.8% | [3] -2.1%

COc1ccc(C2CC(c3ccc([N+](=O)[O-])cc3)=NN2C(=O)c2ccccc2)cc1OC (stereo not drawn)
inactive: [1] 10.2% | [2] 7.9% | [3] 2.3%
